Only some compounds are listed: those with a hit (about 3.6% of all), similar ones and a draw of the others.
Pf apPOL inh: Pf-apPOL DNA polymerase inhibition. inhibition, % at 10 µM. Recombinant Pf-apPOL, molecular beacon fluorescence, 1.5 h. 210,000 tested, 0.25% active
mHTT-CaM PPI inh: mHTT-calmodulin interaction abrogation; P42858; AlphaScreen His-mHTT/GST-CaM binding, luminescence; inhibition, % at 15 µM; 190,000 tested, 3.6% active
Numbers stand for hits; - = inactive; . = not tested or not shown; ! = not confirmed by another sample. No stated cut-off is given here; in the data, active means inhibition above about 50%; inactive means the rest.

SMILES	Pf apPOL inh	mHTT-CaM PPI inh
CCc1cc(C(=O)NCc2ccccc2Cl)nc2ccnn12	-	-
Cc1cccc(COC[C@H](Cc2ccccc2)N2CCN(C(=O)c3cccc(C)c3)CCC2=O)c1	-	81!
CCN1CCN(C/C=C/c2ccccc2[N+](=O)[O-])CC1	-	-
CCC(=O)N1CCc2sc(C(=O)N3CCN(c4cccc(Cl)c4)CC3)cc2C1	-	-
CN1CCN(c2ccc3c(c2)Oc2ccccc2CN(Cc2cn(Cc4ccc(C(F)(F)F)cc4)nn2)S3(=O)=O)CC1	-	72
CCSc1nnc(NC(=O)C2CCCN(Cc3nc(-c4cccs4)no3)C2)s1 (centres undefined)	-	-
CC1CCN(C(=O)Cn2cnc3c2c(=O)n(C)c(=O)n3C)CC1	-	-
COc1cc(OC)cc(-c2nnc(NC(=O)c3ccc(S(=O)(=O)N(C)C)cc3)o2)c1	-	-
COc1cc(OC)c2c(-c3ccccc3)cc(=O)oc2c1C(CC(=O)N1CCCC1)c1ccc(N(C)C)cc1 (centres undefined)	-	90
O=C1CCCC2=C1C(c1ccc(Br)cc1)C1C(=O)c3ccccc3C1=N2 (centres undefined)	-	69
CCOc1ccc(N=C2NC(=O)/C(=C\c3ccc(OC)c(OC)c3)S2)cc1	-	-
N#Cc1cccc(-c2cn3c(n2)N(C(=O)c2ccccc2)CCC3)c1	-	-
Cc1cccc(-c2noc(-c3cccnc3N3CCC(C(=O)NCC4CC4)CC3)n2)c1	-	-
COc1cccc(C=Nc2cc(C)cc(C)c2O)c1O	-	50
COc1ccc(OC)c(C=C2Oc3c(ccc4c3CN(Cc3ccco3)CO4)C2=O)c1	-	-
Cc1cccc(S(=O)(=O)N2CCCC(C)(C(=O)NCc3ccccc3)C2)c1 (centres undefined)	-	-
COc1ccc(C2=N/C(=C\c3ccccc3F)C(=O)O2)cc1Br	-	-
Cc1sc2cc(C(=O)N3CCOCC3)[nH]c2c1CN1CCOCC1	-	100
CCN1c2ccccc2-n2cccc2C12CCN(C(=O)Nc1ccccc1C)CC2	-	-
O=C(Cc1cccc(F)c1)Nc1nnc(C2CC(=O)N(c3ccc(Cl)cc3)C2)o1 (centres undefined)	-	-
CCC(C)NC(=O)c1cnn2c(C)c(Cc3cccc(Cl)c3)c(C)nc12 (centres undefined)	-	82.0
COc1ccc(NC(=O)N2CCc3cn(CC(C)C)c4cccc(c34)C2)cc1OC	-	-
O=[N+]([O-])c1ccccc1C1Nc2c(cccc2[N+](=O)[O-])C2C=CCC21 (centres undefined)	-	65
Cc1ccc(-c2ccc(/C=C3\C(=O)NN(c4ccc(F)cc4)C3=O)o2)c([N+](=O)[O-])c1C	-	-
CCCC(=O)NC(c1cccs1)c1cc(Cl)c2cccnc2c1O (centres undefined)	-	100
SMILES	Pf apPOL inh	mHTT-CaM PPI inh
CCc1nnc(-c2cccn2CC(=O)Nc2cccc(C)c2C)o1	-	-
COc1ccc(C2=NC3(CCCCC3)N(CC(=O)Nc3cccc(Cl)c3)C2=O)cc1	-	-
O=C(NC(Nc1ccc([N+](=O)[O-])cc1)C(Cl)(Cl)Cl)c1cccc(Cl)c1 (centres undefined)	-	100
CC(C)NC(=O)Nc1ccc(N2CCCN(Cc3ccccc3F)CC2)nc1	-	-
O=C(COc1cccc(C(F)(F)F)c1)N1CCN(c2ccc(-c3ccco3)nn2)CC1	-	-
O=C1CSC(c2cccc(Br)c2)N1c1ccc(Br)cc1 (centres undefined)	-	-
O=C(Cn1cnc([N+](=O)[O-])n1)Nc1cc(Oc2ccc(F)cc2)cc([N+](=O)[O-])c1	-	-
CC1=NN(C(=O)c2cccc(Cl)c2)C(O)(C(F)(F)F)C1 (centres undefined)	-	-
CC1=C(C#N)C(=O)NC(=O)/C1=C\c1ccc(-c2ccccc2C(=O)O)o1	-	-
COCCn1cc2c3c(cccc31)CN(C(=O)c1ccccc1Cl)CC2	-	-
O=C(Nc1ncc(-c2ccc([N+](=O)[O-])cc2)s1)c1ccc(S(=O)(=O)N2CCCCC2)cc1	-	-
Cc1ccc(OCC(=O)Nc2nnc(C3CC(=O)N(c4ccccc4)C3)o2)cc1 (centres undefined)	-	-
COc1ccc(C=C2Oc3cc(OC(C)=O)ccc3C2=O)cc1OC	-	-
CCOC(=O)C(C)NC(=O)N1CCC(N2CCN(Cc3cccc(C)c3)C2=O)CC1 (centres undefined)	-	-
O=C(Nc1nc2n(n1)C(c1ccccc1)C=C(c1ccccc1)N2)c1ccco1 (centres undefined)	-	67
O=C(CN1CCCCC1)N1N=C(c2ccccc2)CC1c1ccc2c(c1)OCO2 (centres undefined)	-	-
COc1cc(C=C2Oc3c(CN4CCN(CCO)CC4)c(O)cc(C)c3C2=O)cc(OC)c1OC	-	-
O=C(Oc1ccc2c(c1)OC(=Cc1ccccc1Br)C2=O)c1ccco1	-	50
O=C(Nc1ccccn1)c1cc(I)ccc1Cl	-	-
Clc1cc2c(cc1CO/N=C1\CCCc3nonc31)OCO2	-	-
COc1ccc(-c2nc3cccnc3n2C2CCN(C(=O)NCc3cccc(F)c3)C2)cc1 (centres undefined)	-	-
CCOc1cc(/C=C(\C#N)c2nc3ccc(C)cc3[nH]2)cc(I)c1O	-	80
